PubChem BioAssay (NCATS)
The source made the active and inactive calls. The call rests on the fitted dose curve; in most records, active means well fitted curve in the direction sought with a large enough effect; inconclusive means small, poorly fitted or top-dose-only effect, or effect the other way, or another doubt; inactive means no such curve, though single readings can be large or run the other way.

Test: qHTS for inhibitors of adenylyl cyclases using a fission yeast platform: a pilot screen against the NCATS LOPAC library (AID 1347410)
Conditions: S. pombe CHP2027, fbp1-GFP fluorescence, 18 h; series mostly up to 57.5 µM
Text: PI: Charles S. Hoffman Ph.D
Boston College, 140 Commonwealth Ave., Chestnut Hill, MA
Assay Development and Screening Technology Laboratory (ADST)
National Center for Advancing Translational Sciences (NCATS), Rockville, MD
National Institute of Health (NIH), Bethesda, Maryland
The fission yeast Schizosaccharomyces pombe uses a cAMP signaling pathway to link glucose-sensing to Protein Kinase A activity in order to regulate cell growth, sexual development, gluconeogenesis, and exit from stationary phase. Here, we describe the successful functional expression of all ten mammalian adenylyl cyclase (AC) genes, along with the human GNAS G-alpha gene in this organism. By measuring expression of a PKA-repressed fbp1-GFP reporter together with direct measurements of intracellular cAMP levels, one can detect both basal AC activity from all ten AC genes as well as GNAS-stimulated activity from eight of the nine transmembrane ACs (tmACs; AC2-AC9).
Further confirmation and validation of active compounds lead to the identification of diphenyleneiodonium chloride (DPI) as an inhibitor of basal AC activity. This fluorescence based fbp1-GFP-GNAS screening technology could facilitate the development of therapeutic compounds that target GNAS or the ACs, an area in which there is significant unmet need.
The gain-of-signal output is not substantially affected by cytotoxic compounds within the library.
Getz RA, et al., A fission yeast platform for heterologous expression of mammalian adenylyl cyclases and high throughput screening, Cellular Signaling, 2019, 60: 114-121. doi.org/10.1016/j.cellsig.2019.04.010.
PROTOCOL TABLE (as described by Inglese J, Shamu CE and Guy RK. 2007)
SEQUENCE No. (e.g., 1, 2, 3, etc.); […] (e.g., Cells, Incubation, Reagent, etc.); VALUE; DESCRIPTION.
1; Dispense growth medium; 2 uL; black, clear bottom, low base, 1536-well Aurora assay plate.
2; Compounds and control; 23 nL; Kalypsis pin tool (Wako USA) equipped with a 1536-well pin head to transfer to the assay plates.
3; Dispense yeast cells; 2 uL; CHP2027 cells.
4; Incubation; 18 hours (dark at 30C); Non-humidified microbial incubator.
5; Detector; 425V; Fluorescence; laser scanning cytometry.
NOTES (numbers refer to Sequence numbers above)
1. S. pombe growth medium EMM containing histidine, lysine, and uracil was initially dispensed into the assay plate to avoid yeast contamination using a Multidrop Combi dispenser (Thermo Fisher Scientific).
2. 10 mM stock solution of DPI (Sigma-Aldrich D2926) dissolved in DMSO was used as a 16-point dose response positive control, while 1.11 mM DPI stock solution was used as a single point max response positive control. Solvent DMSO was used as the negative control. Control DPI was transferred as a single-dose (column 3; rows 1-32; 1.11 mM stock), and multi-dose (column 4; rows 1-32; 10mM stock; 1:1.5 dilution; 16pnt titration) positive controls. Vehicle control DMSO was pinned into column 1-2, rows 1-32. Lopac compounds were pinned into columns 5-48 resulting to a final concentration range 57 µM to 78.4 nMControl DPI stock (10 mM) was prepared by dissolving 10 mg in 3.18 mL DMSO; while 1.11 mM DPI stock was prepared by mixing 100 uL of 10 mM DPI with 800 uL DMSO. To create the control plates, we initially start with a 384-well compound working plate. With a repeater pipette, (a.) 16 uL/well of 1.11 mM DPI was added to column 3; (b.) 16 uL/well of DMSO was added into rows 2-16 of column 4; (c.) 50 uL/well of DPI added to rows 1 and 2 of column 4; (d.) 32 uL serial dilution (two-thirds-fold) from rows 2 to 16 of column 4 with manual pipette. From the 384-well compound working plate, 7 uL of respective control compound was transferred to respective columns of the 1536-well compound plate using a multichannel pipette.
3. S. pombe CHP2027 (AC9-GNAS-PDE4D2) expressing fbp1-GFP cells were grown at 30C in EMM medium containing histidine, lysine, and uracil. […]

| SMILES | outcome |
| --- | --- |
| COc1ccc2c(c1O)-c1cccc3c1[C@@H](C2)N(C)CC3 | inactive |
| CC(Cc1ccc(OCC(=O)O)cc1)NCC(O)c1cccc(Cl)c1 (stereo not given) | inactive |
| C[C@@H]1O[C@@H](O[C@H]2C[C@@H](O)[C@]3(CO)[C@@H]4C(CC[C@]3(O)C2)[C@@]2(O)CC[C@H]([C@@H]3COC(=O)C3)[C@@]2(C)C[C@H]4O)[C@H](O)[C@H](O)[C@H]1O (stereo not given in full) | inactive |
| CN1C2CCC1CC(OC(c1ccccc1)c1ccccc1N)C2 (stereo not given) | inactive |
| CCS(=O)(=O)Nc1cccc(C(=C2CCCCC2)c2cnc[nH]2)c1 | inactive |
| O=C1C=CC(=O)C=C1 | inactive |
| Oc1ccc2c3c1O[C@H]1c4oc5ccccc5c4C[C@@]4(O)C(C2)N(CC2CC2)CCC314 (stereo not given in full) | inactive |
| Cc1o[nH]c(=O)c1CC(N)C(=O)O (stereo not given) | inactive |
| CN(N=O)c1cc(O)ccc1O | inactive |
| Ic1ccccc1CNC1C2CCN(CC2)C1C(c1ccccc1)c1ccccc1 (stereo not given) | inactive |
| N#C/C(=C/c1ccc(O)c(O)c1)C(N)=S | inactive |
| COc1ccc(CNC(=O)/C=C/c2ccc3[nH]cc(CCN(C)C)c3c2)cc1 | inactive |
| CCCN1CCc2cccc3c2[C@H]1Cc1ccc(O)c(O)c1-3 | inactive |
| C[C@H](Cc1ccc2c(c1)OC(C(=O)O)(C(=O)O)O2)NC[C@H](O)c1cccc(Cl)c1 | inactive |
| NCCCP(=O)(O)O | inactive |
| Nc1ccc(CCN2CCN(c3cccc(C(F)(F)F)c3)CC2)cc1 | inactive |
| CC(C)(C)OC(=O)NC1[C@H]2CNC[C@@H]12 (stereo not given in full) | inactive |
| NNC(=O)c1ccc(O)cc1 | inactive |
| O=[N+]([O-])/C=C/c1ccc2c(c1)OCO2 | inactive |
| CCCn1c(=O)c2[nH]c(C3CCCC3)nc2n(CCCOC(=O)c2ccc(S(=O)(=O)F)cc2)c1=O | inactive |

| SMILES | outcome |
| --- | --- |
| O=C1/C(=C/c2ccccc2)C[C@@]2(O)[C@H]3Cc4ccc(O)c5c4[C@@]2(CCN3CC2CC2)[C@H]1O5 | inactive |
| NCCc1c[nH]c2ccc(C(N)=O)cc12 | inactive |
| C[N+]1(C)CCOC(O)(c2ccc(-c3ccc(C4(O)C[N+](C)(C)CCO4)cc3)cc2)C1 (stereo not given) | inactive |
| C[N+](C)(C)CCOC(=O)CBr | inactive |
| CC(C)(C)c1cc(C=C(C#N)C#N)cc(C(C)(C)C)c1O | inactive |
| c1ccc2c(N3CCNCC3)cccc2c1 | inactive |
| OC1CCCCC1N1CCC(c2ccccc2)CC1 (stereo not given) | inactive |
| O=C1CC[C@@]2(O)C3Cc4ccc(O)c5c4C2(CCN3CC2CC2)[C@H]1O5 (stereo not given in full) | inactive |
| C[N+](C)(C)CC#CCN1CCCC1=O | inactive |
| N=C(N)c1ccc(CS(=O)(=O)F)cc1 | inactive |
| CN1CCc2cc(O)cc3c2[C@H]1Cc1ccc(O)c(O)c1-3 | inactive |
| CCCN1CCC[C@@H](c2cccc(O)c2)C1 | inactive |
| CC(N)Cc1c[nH]c2ccc(O)cc12 (stereo not given) | inactive |
| NC(=O)COc1c(F)cc(SCCNS(=O)(=O)c2ccccc2)cc1F | inactive |
| CCOC(=O)c1ncn2c1[C@@H]1CCCN1C(=O)c1cc(OC)ccc1-2 | inactive |
| CC(=O)OCC1=C(C(=O)O)N2C(=O)[C@@H](NC(=O)CCC[C@@H](N)C(=O)O)[C@H]2SC1 | inactive |
| NC(N)=Nc1ccc2[nH]c3c(c2c1)C[C@@]1(O)[C@H]2Cc4ccc(O)c5c4[C@@]1(CCN2CC1CC1)[C@H]3O5 | inactive |
| COc1ccc2c(c1)C13CCCCC1C(C2)N(C)CC3 (stereo not given) | inactive |
| COc1ccc(OC)c(C(O)C(C)N)c1 (stereo not given) | inactive |
| CN1CCC(c2c[nH]c3ccc(O)cc23)CC1 | inactive |
